Our source for the Potency values is PubChem BioAssay (NCATS).

Results filed as inconclusive are left out. Where a call stands in place of a potency, no number is given. Active and inactive are the calls of the source. The call rests on the fitted dose curve; in most records, active means well fitted cell-killing curve with a large enough effect; inconclusive means small, poorly fitted or top-dose-only effect, or effect the other way; inactive means no such curve, though single readings can be large or run the other way.
Potency means the concentration at half of the fitted maximal effect.

The test can be described thus: Quantitative highthroughput screen to assess conditional lethalithy of SEM cells grown in RPMI1640 with dialyzed fetal bovine serum (RPMI+ds) (AID 1963884). Further: nearly all actives have a fitted effect of over 35% in size. The note with it: SEM B-ALL cells, RPMI+dialyzed FBS, CellTiter-Glo viability, 48 h; series mostly up to 45.8 µM. The source says: Assay Provider: Jason Cantor Ph.D.
Department of Biochemistry
University of Wisconsin-Madison, Madison, WI, USA
Chemical screening studies have identified drug sensitivities across hundreds of cancer cell lines but most putative therapeutics fail to translate. Discovery and development of drug candidates in models that more accurately reflect nutrient levels in human blood is a major challenge. Here we performed high-throughput screens in conventional versus Human Plasma-Like Medium (HPLM) to identify compounds that were "missed" when screening using the artificial culture condition. Sets of conditional anticancer compounds spanned phases of clinical development and included non-oncology drugs were assessed. […] We also traced conditional phenotypes for several chemotherapeutics to availability of HPLM-specific metabolites and confirmed others for compounds whose reported targets are encoded by nonessential genes. Our findings establish generalizable strategies for exploiting conditional lethality in HPLM to reveal therapeutic candidates and mechanisms of action in cancer cells.
Described herein are the results of each viability screens against three cell lines: NOMO1 (an acute myeloid leukemia cell line); P12-Ichikawa (a T-cell acute lymphoblastic leukemia); and SEM (a B-cell ALL). Each assay was screened using 3 different cell culture media: homemade human plasma-Like medium with 10% dialyzed fetal bovine serum (HPLM+ds); RPMI1640 with 10% untreated FBS and 5mM glucose (RPMI+s); and RPMI1640 with 10% dialyzed fetal bovine serum and 5 mM glucose (RPMI+ds).
PROTOCOL TABLE (as described by Inglese J, Shamu CE and Guy RK. 2007)
SEQUENCE No. (e.g., 1, 2, 3, etc.); […] (e.g., Cells, Incubation, Reagent, etc.); VALUE and DESCRIPTION.
1; Cells; 5 uL; white, solid bottom 1536-well Greiner assay plate.
2; Compounds; 23 nL; Kalypsis pin tool (Wako USA) equipped with a 1536-well pin head to transfer to the assay plates.
3; Incubation; 48 hours; 37C incubation.
4; Reagent; 3 uL; CellTiter Glo (Promega).
5; Incubation; 5 min, room temperature
6; Detection; Luminescence, Viewlux PerkinElmer.
NOTES (numbers refer to Sequence numbers above)
1. Briefly, 5 ul of cell reagent was dispensed using a Multidrop Combi Dispenser. The NOMO1 and SEM cells were plated at 500 cells/well and the P12-Ichikawa line at 1000 cells/well.
2. After seeding the cells, 23 nL of MIPE 4.1 library compounds (in DMSO) were added to each plate using a Kalypsys 1536 Pintool dispenser. Bortezomib at final concentration of […] and DMSO were added to each plate as positive and negative controls respectively. For each screen, MIPE 4.1 compounds were added over an eleven-point concentration range […] in 3-fold dilutions.
3. Each plate was covered with a stainless steel gasketed lid to prevent evaporation and incubated for 48 hour at 37C, 95% relative humidity, and 5% CO2.
4-5. Three microliter CellTilter-GloTM luminescent substrate mix (Promega) reagent was added to the assay plate and incubated at room temperature for 5 min.
6. The luminescence signal was measured using a ViewLux (PerkinElmer) multiplate reader with a 2 second exposure time per plate. Data for each compound were normalized as percent viability such that measurements for DMSO and the empty well controls in each plate were defined as 100% and 0%, respectively.
For `COc1ccc(-c2coc3cc(O)cc(O)c3c2=O)cc1`, the Potency result was “inactive”. In the case of `C=C(c1ccc(C(=O)O)cc1)c1cc2c(cc1C)C(C)(C)CCC2(C)C`, the Potency entry was “inactive”. Turning to `NCCS(=O)(=O)O`, the Potency result is “inactive”.

Turning to `CC(C)C[C@H](NC(=O)[C@@H](NC(=O)c1cccc(-c2ccccc2)n1)[C@@H](C)O)B(O)O`, the Potency is 14.8 nM (active).

For the compound `Cc1cc(-c2ncc(CC(=O)Nc3ccc(-c4cnccn4)cn3)cc2C)ccn1`, the Potency result is “inactive”. Consider `Clc1ccc(C(Cn2ccnc2)OCc2c(Cl)cccc2Cl)c(Cl)c1` (stereo not given), for which the Potency entry was “inactive”. Regarding `CCOc1cc(N2CCC(O)CC2)ccc1Nc1ncc2c(n1)N(C)c1ccccc1C(=O)N2C`, the Potency is 16600 nM (active). `CS(=O)(=O)Oc1ccc2c(NC(N)=O)c(C(=O)c3ccc(Cl)cc3Cl)oc2c1`: the Potency entry was “inactive”.

`NC1(c2ccc(-c3nc4ccn5c(=O)[nH]nc5c4cc3-c3ccccc3)cc2)CCC1`: the Potency was 1480 nM (active). For `Cc1ncc([N+](=O)[O-])n1CCO` the value was “inactive”; for `C[C@@H]1[C@H](C)CC[C@]2(C(=O)O)CC[C@]3(C)C(=CC[C@@H]4[C@@]5(C)CC[C@H](O)C(C)(C)[C@H]5CC[C@]43C)[C@@H]12`, “inactive”; for `CC(=Cc1ccccc1)C=C1SC(=S)N(CC(=O)O)C1=O`, “inactive”. For `Cc1ccccc1C(C(=O)NC1CCCCC1)N(C(=O)Cn1ccnc1C)c1cccc(F)c1` (stereo not given) the value was “inactive”. For `C#C[C@]1(O)CC[C@H]2[C@H]3CCc4cc(OC)ccc4[C@H]3CC[C@@]21C` the value was “inactive”; for `CCCN[C@H]1CCc2nc(N)sc2C1`, “inactive”; for `O=C(NCCS(=O)(=O)c1ccc(C(F)(F)F)cn1)c1ccc(Cl)cc1`, “inactive”. Take `NC(=O)OCC(COC(N)=O)c1ccccc1`: the Potency result was “inactive”. Then `Oc1c(Cl)cc(Cl)c2cccnc12`, with 18700 nM (active); and `CCOC(=O)[C@H](CCc1ccccc1)N[C@@H](C)C(=O)N1CCCC1C(=O)O` (stereo not given in full), with “inactive”; and `COc1ccc(S(=O)(=O)Nc2cc(-c3c(O)ccc4ccccc34)c(O)c3ccccc23)cc1`, with 14800 nM (active). Consider `CN(C)CCc1c[nH]c2ccc(Cn3cncn3)cc12`, for which the Potency was 264 nM (active). For `Nc1nc(Nc2ccc(S(N)(=O)=O)cc2)nn1C(=O)c1c(F)cccc1F` the value was 9350 nM (active); for `CC=CC(=O)N(CC)c1ccccc1C`, “inactive”; for `Cc1nc2c([nH]1)CCN(C(=O)c1ccc(NC(=O)c3ccccc3-c3ccccc3)cc1)c1ccccc1-2`, “inactive”. On to `O=c1[nH]cnc2c1ncn2[C@H]1CC[C@@H](CO)O1`, for which the Potency result is “inactive”. On to `CC(=O)N(C)C1(c2ccccc2)CCN(CCC[C@]2(c3ccc(Cl)c(Cl)c3)CCCN(C(=O)c3ccccc3)C2)CC1`, for which the Potency was 1050 nM (active).

Turning to `COC(=O)[C@@H]1CC2=CC(=O)CC[C@]2(C)[C@@]23O[C@@H]2C[C@@]2(C)[C@H](CC[C@@]24CCC(=O)O4)[C@@H]13`, the Potency result was “inactive”. In the case of `CC(=O)ON=C1C(c2c(O)[nH]c3cc(Br)ccc23)=Nc2ccccc21`, the Potency was 935 nM (active). On to `CNCc1ccc(-c2[nH]c3cc(F)cc4c3c2CCNC4=O)cc1`, for which the Potency result is “inactive”. Take `CN(CC=CC#CC(C)(C)C)Cc1cccc2ccccc12`: the Potency result was “inactive”. For the compound `Clc1ccc(COC(Cn2ccnc2)c2ccc(Cl)cc2Cl)cc1` (stereo not given), the Potency result was “inactive”. Then `CNC(=O)c1ccc(Nc2cc(Nc3ccccc3S(=O)(=O)C(C)C)c3cc[nH]c3n2)nc1`, with 1050 nM (active); and `C#C[C@]1(O)CC[C@@H]2[C@@H]3CCc4cc(O)ccc4[C@H]3CC[C@@]21C`, with 11800 nM (active); and `COC(=O)Nc1cc(Nc2cc(NC3CC3)c3ncc(C#N)n3n2)c(Cl)c(N2CCN(C)CC2)c1`, with 2340 nM (active). Turning to `Cc1ccccc1C(=O)Nc1ccc(C(=O)N2CCCC(O)c3cc(Cl)ccc32)c(C)c1` (stereo not given), the Potency entry is “inactive”. Then `CC(C)(C)c1cc(C(=O)O)c(NC(=O)Nc2ccc3[nH]ncc3c2)s1`, with “inactive”; and `CC1=NN(c2ccccc2)C(=O)C1`, with “inactive”. Take `CCNC(=O)CCCC=CC[C@@H]1[C@H](C=CC(O)CCc2ccccc2)[C@@H](O)C[C@@H]1O` (stereo not given in full): the Potency entry was “inactive”. In the case of `Clc1ccc(C(c2ccc(Cl)cc2)n2cc[n+](CC(OCc3ccc(Cl)cc3Cl)c3ccc(Cl)cc3Cl)c2)cc1` (stereo not given), the Potency is 20900 nM (active).

As for `O=c1[nH]c(=O)n([C@H]2C[C@@H](O)[C@@H](CO)O2)cc1C(F)(F)F`, the Potency was 1870 nM (active).
